Values joined by “and” are separate entries in the source; they are usually repeats but may differ in a detail not shown here. Equal entries are not always repeated. Records with an inconclusive call do not appear. Where a structure was tested more than once in an assay, its records may differ in their call. Active and inactive are the calls of the source. Unless noted, calls follow the shape of the dose curve; as a rule, active = well fitted curve in the direction sought with a large enough effect in the repeat runs; inconclusive = weak or mixed curves; inactive = no such curve, though single readings can be large; an effect the other way counts as inactive or inconclusive.
Columns and labels:
[1] = qHTS assay to test for compound auto fluorescence at 535 nm (green) in HEK293 cells (AID 720680)
[2] = qHTS assay to test for compound auto fluorescence at 460 nm (blue) in HEK293 cell free culture (AID 720681)
Method in brief: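 Blue fluorescence (Ex 405/Em 460 nm, triamterene-equivalent) was read immediately after pin transfer of compound or DMSO into medium (DMEM, 10% FBS) without cells.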

[3] = qHTS assay to test for compound auto fluorescence at 535 nm (green) in HEK293 cell free culture (AID 720682)
Method in brief: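 Compounds were pin-transferred into cell-free DMEM with 10% FBS, and green fluorescence was read at excitation 485 nm and emission 535 nm. Intensities were expressed as fluorescein-equivalent values.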

[4] = qHTS assay to test for compound auto fluorescence at 590 nm (red) in HEK293 cell free culture (AID 720683)
Method in brief: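 Red-channel autofluorescence of compounds in culture medium (DMEM, 10% FBS), no cells, measured at 540/590 nm. Rose Bengal sodium is the reference fluorophore for equivalence.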

[5] = qHTS assay to test for compound auto fluorescence at 590 nm (red) in HepG2 cell free culture (AID 720684)
Method in brief: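 Steps: dispense MEM/10% FBS medium, no cells; pin compound or DMSO vehicle; read red channel, Ex/Em 540/590 nm. Output given as Rose Bengal sodium equivalents.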

[6] = qHTS assay to test for compound auto fluorescence at 460 nm (blue) in HepG2 cell free culture (AID 720685)
Method in brief: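 Compound (23 nL) or DMSO pinned into cell-free MEM with 10% FBS; blue fluorescence read at 405/460 nm excitation/emission, expressed as auto-fluorescence equivalency to triamterene.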

[7] = qHTS assay to test for compound auto fluorescence at 535 nm (green) in HepG2 cell free culture (AID 720686)
[8] = qHTS assay to test for compound auto fluorescence at 460 nm (blue) in HepG2 cells (AID 720687)
Method in brief: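 Blue-channel autofluorescence (Ex/Em 405/460 nm, triamterene-equivalent) was measured after 1 hr compound exposure at 37 C, 5% CO2. Cells were HepG2, plated overnight at 37 C in MEM plus 10% FBS.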

[9] = target: Glucocorticoid receptor (Homo sapiens) (UniProt P04150); test: qHTS assay to identify small molecule agonists of the glucocorticoid receptor (GR) signaling pathway (AID 720691; active = well fitted activation curve with a large enough effect in the signal ratio in the repeat runs, not every such curve was filed as active; the % refers to the signal ratio); details: GR-bla HeLa, beta-lactamase reporter ratio, 18 h; activation: at 62.4 µM (top of the series)
Chain of Glucocorticoid receptor (Homo sapiens) (P04150 whole entry, looked up): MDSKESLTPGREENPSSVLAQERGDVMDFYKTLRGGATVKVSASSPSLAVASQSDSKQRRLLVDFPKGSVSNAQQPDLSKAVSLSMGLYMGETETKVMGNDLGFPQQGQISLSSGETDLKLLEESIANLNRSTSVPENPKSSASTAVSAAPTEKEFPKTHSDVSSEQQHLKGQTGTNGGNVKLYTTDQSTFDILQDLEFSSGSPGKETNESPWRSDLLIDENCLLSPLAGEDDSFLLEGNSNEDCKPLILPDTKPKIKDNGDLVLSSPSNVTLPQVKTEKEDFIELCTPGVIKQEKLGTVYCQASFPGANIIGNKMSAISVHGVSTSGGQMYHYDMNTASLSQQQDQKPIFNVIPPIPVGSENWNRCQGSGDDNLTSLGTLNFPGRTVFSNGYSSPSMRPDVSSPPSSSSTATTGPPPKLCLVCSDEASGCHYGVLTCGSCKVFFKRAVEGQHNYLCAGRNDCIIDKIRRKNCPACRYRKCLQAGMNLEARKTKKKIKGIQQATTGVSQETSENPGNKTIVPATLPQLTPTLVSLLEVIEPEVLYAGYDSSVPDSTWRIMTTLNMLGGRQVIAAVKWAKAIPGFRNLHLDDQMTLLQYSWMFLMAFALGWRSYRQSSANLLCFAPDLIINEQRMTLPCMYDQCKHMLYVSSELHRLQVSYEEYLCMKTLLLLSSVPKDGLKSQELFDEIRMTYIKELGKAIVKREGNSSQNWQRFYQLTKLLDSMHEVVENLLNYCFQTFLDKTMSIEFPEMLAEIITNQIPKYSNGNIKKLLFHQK
Method in brief: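 Beta-lactamase reporter activity, read as fluorescence intensity, was measured in GR-bla HeLa cells exposed to compounds for 18 h at 37 C and then loaded with LiveBLAzer B/G FRET substrate for 2 h at room temperature.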

[10] = qHTS assay to identify small molecule antagonists of the glucocorticoid receptor (GR) signaling pathway - cell viability counter screen (AID 720693); also: nearly all actives have a fitted effect of over 55% in size
[11] = qHTS assay for identifying genotoxic compounds that show differential cytotoxicity against isogenic chicken DT40 cell lines with known DNA damage response pathways - wild type cell line (AID 743012); also: nearly all actives have a fitted effect of over 60% in size; also: potency is read from the fitted curve at half-maximal effect
Method in brief: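 Quantitative HTS on parental DT40 cells: 40 h compound treatment at 37 C/5% CO2, with viability then determined by CellTiter-Glo luminescence. Values serve as the DNA repair-proficient reference for differential cytotoxicity.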

[12] = qHTS assay for identifying genotoxic compounds that show differential cytotoxicity against isogenic chicken DT40 cell lines with known DNA damage response pathways - Rev3 mutant cell line (AID 743014); also: nearly all actives have a fitted effect of over 55% in size; also: potency is read from the fitted curve at half-maximal effect
[13] = qHTS assay for identifying genotoxic compounds that show differential cytotoxicity against isogenic chicken DT40 cell lines with known DNA damage response pathways - Rad54/Ku70 mutant cell line (AID 743015); also: nearly all actives have a fitted effect of over 60% in size; also: potency is read from the fitted curve at half-maximal effect
[14] = qHTS assay to identify small molecule antagonists of the androgen receptor (AR) signaling pathway - cell viability counter screen (AID 743033; also: nearly all actives have a fitted effect of over 45% in size; also: potency is read from the fitted curve at half-maximal effect)
[15] = target: Glucocorticoid receptor (Homo sapiens) (UniProt P04150); test: qHTS assay to identify small molecule antagonists of the glucocorticoid receptor (GR) signaling pathway (AID 720692; active = well fitted inhibition curve with a large enough effect in the signal ratio in the repeat runs, not every such curve was filed as active; the % refers to the signal ratio)
Method in brief: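 Fluorescence from cleaved LiveBLAzer B/G FRET substrate reports GRE-driven beta-lactamase in HeLa cells; compounds are tested against 5 nM dexamethasone (final) over 18 h at 37 C, substrate incubation 2 h at room temperature.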

[16] = qHTS assay to identify small molecule antagonists of the androgen receptor (AR) signaling pathway using the MDA cell line - cell viability counter screen (AID 743041; also: nearly all actives have a fitted effect of over 45% in size)
Method in brief: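 Cells were plated at 3,000 per well and left 5 h. Compounds in DMSO were then pinned in, followed by R1881. After 16 h at 37C, CellTiter-Fluor fluorescence gave viability.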

[17] = target: Androgen receptor (Homo sapiens) (UniProt P10275); test: qHTS assay to identify small molecule antagonists of the androgen receptor (AR) signaling pathway (AID 743035; active = well fitted inhibition curve with a large enough effect in the signal ratio in the repeat runs, not every such curve was filed as active; the % refers to the signal ratio)
Chain of Androgen receptor (Homo sapiens) (P10275 whole entry, looked up): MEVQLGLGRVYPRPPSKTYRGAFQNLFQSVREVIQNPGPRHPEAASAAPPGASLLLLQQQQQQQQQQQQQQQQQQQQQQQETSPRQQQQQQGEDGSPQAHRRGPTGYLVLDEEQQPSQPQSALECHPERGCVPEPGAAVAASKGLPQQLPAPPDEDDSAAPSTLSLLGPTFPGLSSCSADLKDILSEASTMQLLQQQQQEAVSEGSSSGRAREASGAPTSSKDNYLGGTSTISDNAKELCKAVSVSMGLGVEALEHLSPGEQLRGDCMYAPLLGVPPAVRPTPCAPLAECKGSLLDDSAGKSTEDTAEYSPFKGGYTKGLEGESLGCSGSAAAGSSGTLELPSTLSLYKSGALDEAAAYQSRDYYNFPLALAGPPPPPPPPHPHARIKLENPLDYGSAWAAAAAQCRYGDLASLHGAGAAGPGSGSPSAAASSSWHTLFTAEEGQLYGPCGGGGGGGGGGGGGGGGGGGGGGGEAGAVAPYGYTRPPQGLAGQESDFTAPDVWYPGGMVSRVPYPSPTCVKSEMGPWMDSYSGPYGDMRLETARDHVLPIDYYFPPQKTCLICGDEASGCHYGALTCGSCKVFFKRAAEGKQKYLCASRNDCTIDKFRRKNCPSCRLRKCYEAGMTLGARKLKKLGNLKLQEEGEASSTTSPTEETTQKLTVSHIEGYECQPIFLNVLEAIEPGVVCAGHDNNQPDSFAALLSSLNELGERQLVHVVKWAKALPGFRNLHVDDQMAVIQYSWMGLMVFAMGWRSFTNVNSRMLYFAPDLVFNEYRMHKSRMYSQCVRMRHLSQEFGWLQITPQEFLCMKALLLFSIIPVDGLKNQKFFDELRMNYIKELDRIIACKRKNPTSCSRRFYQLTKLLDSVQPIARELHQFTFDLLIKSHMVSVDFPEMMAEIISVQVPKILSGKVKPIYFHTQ
Method in brief: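 Cell line: GeneBLAzer AR-UAS-bla GripTite (HEK293). Stimulus: R1881 added after compound. Exposure: 16 h, 37C, 5% CO2. Readout: LiveBLAzer B/G FRET fluorescence after 2 h at room temperature.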

[18] = target: Androgen receptor (Homo sapiens) (UniProt P10275); test: qHTS assay to identify small molecule agonists of the androgen receptor (AR) signaling pathway (AID 743036; active = well fitted activation curve with a large enough effect in the signal ratio in the repeat runs, with a control signal flat, not every such curve was filed as active; the % refers to the signal ratio)
Method in brief: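 Activation was read as beta-lactamase FRET signal from LiveBLAzer B/G substrate, added for 2 h at room temperature. Before that, GeneBLAzer AR-UAS-bla GripTite (HEK293) cells had 16 h compound exposure at 37C.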

[19] = target: Androgen receptor (Homo sapiens) (UniProt P10275); test: qHTS assay to identify small molecule agonists of the androgen receptor (AR) signaling pathway using the MDA cell line (AID 743040; also: nearly all actives have a fitted effect of over 20% in size)
Method in brief: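 Cells plated, 5 h at 37C/0% CO2; compound or DMSO pinned; 16 h at 37C; ONE-Glo added; luminescence measured after 30 min at room temperature. Reporter line: MDA-kb2 with MMTV-luciferase responsive to AR and GR.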

[20] = target: Androgen receptor (Homo sapiens) (UniProt P10275); test: qHTS assay to identify small molecule antagonists of the androgen receptor (AR) signaling pathway using the MDA cell line (AID 743042; also: nearly all actives have a fitted effect of over 55% in size)
Method in brief: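 Antagonist mode: compounds plus R1881 agonist added to MDA-kb2 AR-luc cells, incubated 16 h at 37C. Luciferase reporter luminescence quantified, with multiplexed CellTiter-Fluor readout for cell viability.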

Measured: Potency

Fc1ccc(Br)cc1
inactive: [1] | [2] | [3] | [4] | [5] | [6] | [7] | [8] | [9] | [10] | [11] | [12] | [13] | [14]

Cc1ccc(S(N)(=O)=O)cc1
inactive: [1] | [2] | [3] | [4] | [5] | [6] | [7] | [8] | [9] | [15] | [10] | [11] | [12] | [13] | [14]

C#CCN(C)Cc1ccccc1
inactive: [1] | [2] | [3] | [4] | [5] | [6] | [7] | [8] | [9] | [15] | [10] | [11] | [13] | [14] | [16]

O=C(O)CC(C(=O)O)C(CC(=O)O)C(=O)O (configuration not stated)
inactive: [1] | [2] | [3] | [4] | [5] | [6] | [7] | [8] | [9] | [15] | [10] | [11] | [12] | [13] | [14]

c1ccc2scnc2c1
inactive: [1] | [2] | [3] | [4] | [5] | [6] | [7] | [8] | [9] | [10] | [11] | [12] | [13] | [14] | [16]

NNc1nncc2ccccc12
inactive: [1] | [2] | [3] | [4] | [5] | [6] | [7] | [8] | [9] | [15] | [10]
active: [14] 21.9 µM

CCCCCC1=CCCC1=O
inactive: [1] | [2] | [3] | [4] | [5] | [6] | [7] | [8] | [9] | [10] | [11] | [12] | [13] | [14] | [16]

CCC(O)OCCCOC (configuration not stated)
inactive: [1] | [2] | [3] | [4] | [5] | [6] | [7] | [8] | [9] | [10] | [11] | [12] | [13] | [14]

ON=C1CCCCC1
inactive: [1] | [2] | [3] | [4] | [5] | [6] | [7] | [8] | [9] | [10] | [11] | [12] | [13] | [14] | [16]

C[Si](O[Si](C)(C)C)O[Si](C)(C)C
inactive: [1] | [2] | [3] | [4] | [5] | [6] | [7] | [8] | [9] | [10] | [11] | [12] | [13] | [14] | [17] | [18] | [19] | [16] | [20]

CC(C)(C)[C@@H](O)[C@@H](Cc1ccc(Cl)cc1)n1cncn1
inactive: [1] | [2] | [3] | [4] | [5] | [6] | [7] | [8] | [9] | [15] | [10] | [14]
inactive and 48.5 µM (active): [11]
active: [12] 30.6 µM | [13] 61.1 µM

COc1ccc(NC(C)=O)cc1N
inactive: [1] | [2] | [3] | [4] | [5] | [6] | [7] | [8] | [9] | [15] | [10] | [11] | [13] | [14]

CCCCC(CC)COC(=O)C(C#N)=C(c1ccccc1)c1ccccc1 (configuration not stated)
inactive: [1] | [2] | [3] | [4] | [5] | [6] | [7] | [8] | [9] | [15] | [10] | [14] | [16]
13.3 µM (active) and inactive: [13]
active: [11] 11.9 µM

CCCCC(CC)COC(=O)CS (configuration not stated)
inactive: [1] | [2] | [3] | [4] | [5] | [6] | [7] | [8] | [9] | [10] | [11] | [12] | [14] | [16]
inactive and 61.1 µM (active): [13]

CN(C)CCCN
inactive: [1] | [2] | [3] | [4] | [5] | [6] | [7] | [8] | [9] | [10] | [11] | [12] | [13] | [14]

O=S1(=O)CC=CC1
inactive: [1] | [2] | [3] | [4] | [5] | [6] | [7] | [8] | [9] | [15] | [10] | [11] | [13] | [14] | [16]

O=C(OCCOCCOC(=O)c1ccccc1)c1ccccc1
inactive: [1] | [2] | [3] | [4] | [5] | [6] | [7] | [8] | [9] | [15] | [10] | [11] | [13] | [14] | [16]
